Reference: PubChem BioAssay (NCI)
The panel holds about 83,000 compounds, 20% with a hit somewhere; the sample as a whole holds those more often.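 Compound tested at a single concentration for 48 hours in 96-well plates; a percent growth value below 10 was scored as active.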 Active and inactive are the calls of the source.

System: NCI-H460 lung
Assay: NCI-60 one-dose screen, 48 h (100 = growth as untreated, 0 = no growth, -100 = all killed)
Settings: 10 µM unless noted

Structure (SMILES) | growth
O=C(COc1cccc(/C=C2\COc3ccc(Cl)cc3C2=O)c1)c1ccc(Cl)cc1 | 102% (inactive)
Cc1cc(Nc2ccc(C)c(Cl)c2)n2nc(C(F)(F)F)nc2n1 | 69% (inactive)
CN(C)c1ccc(NC(=O)c2ccc(/C=C/C(=O)c3ncc[nH]3)cc2)cc1 | 25.4% (inactive)
O=[N+]([O-])c1ccccc1/C=N\NC(=S)N/N=C/c1ccccc1[N+](=O)[O-] | 10% (inactive)
O=C(Oc1cccnc1)c1ccsc1Nc1ccnc(C(F)(F)F)c1 | 105% (inactive)
OC(c1cc2cc(Cl)c(Cl)cc2c2cc(C(F)(F)F)ccc12)C1CCCCN1 (stereo unspecified) | -71.8% (active)
COc1ccc(-c2cc(-c3ccc(Nc4ccnc5cc(Cl)ccc45)cc3)nc(N3CCOCC3)n2)cc1 | 13.3% (inactive)
C=C1C(=O)O[C@H]2[C@H]1CC/C(COC(=O)NCCc1ccc(OC)c(OC)c1)=C\CC[C@@]1(C)O[C@@H]21 | 93.9% (inactive)
O=[N+]([O-])c1ccc2c(c1)Cc1cc(F)ccc1-2 | 106% (inactive)
CN1CCN(c2nc(NCCCNc3ccnc4cc(Cl)ccc34)c3ccccc3n2)CC1 | 28.5% (inactive)
Clc1ccc2c(NCCCCNc3nc(N4CCCCC4)nc4ccccc34)ccnc2c1 | 6.3% (active)
NC(=NC1C2CC3CC(C2)CC1C3)Nc1ccc(I)cc1 (stereo unspecified) | 55.2% (inactive)
CCOc1nc(-c2ccccc2)cc2c(O)c(C(=O)O)[nH]c(=O)c12 | 102% (inactive)
COc1ccc(Nc2cc(C)nc(N3CCN(c4ccnc5cc(Cl)ccc45)CC3)n2)cc1 | 18.5% (inactive)
Cc1cc(N2CCN(c3ccnc4cc(Cl)ccc34)CC2)nc(N2CCOCC2)n1 | 96.7% (inactive)
N#Cc1c(N)n(CCNC(=O)c2ccccc2)c2nc3ccccc3nc12 | 117% (inactive)
COc1ccc(CN2c3ccccc3Sc3ccccc32)c(C(F)(F)F)c1 | 9.92% (active)
CCc1c(Nc2ccccc2C)nc(N)[nH]c1=O | 108% (inactive)
CC(=O)c1cc2c(N)c(C(=O)Nc3ccccc3)sc2nc1C | 15.9% (inactive)

Structure (SMILES) | growth
CCCCC/C(C=C(C#N)C#N)=C/c1ccccc1 | 37.4% (inactive)
OCCNc1nccc(N2CCN(c3ccnc4cc(Cl)ccc34)CC2)n1 | 96.8% (inactive)
Cc1cc(N2CCSCC2)nc(NC2CCCC(Nc3ccnc4cc(Cl)ccc34)C2)n1 (stereo unspecified) | -11.2% (active)
COc1ccc(Nc2c3c4c(cccc4[nH]c2=O)C(=O)c2ccccc2-3)cc1 | -44.4% (active)
O=C1/C(=C/c2ccccc2O)N=C2SCCCN12 | 103% (inactive)
COc1cc2c(cc1O)CC[C@@H]1[C@@H]2CC[C@]2(C)[C@@H](OCCCN(C)C)CC[C@@H]12 | -61.4% (active)
O=C(Cn1cccc(Nc2ccccc2)c1=O)Nc1ccccc1 | 106% (inactive)
Cc1cc(N2CCN(c3ccnc4cc(Cl)ccc34)CC2)nc(NC2CCCCC2)n1 | 1.4% (active)
CSc1ccc(SC2c3ccc(C)cc3Oc3nc(N)c(C#N)c(N)c32)cc1 (stereo unspecified) | -72.5% (active)
O=c1ccccc(-c2ccc(-c3ccco3)cc2)c1O | 2.15% (active)
O=C(COc1ccc(/C=C2\CSc3ccccc3C2=O)cc1)Nc1nccs1 | 107% (inactive)
CN(C)CCCNc1c2ccccc2nc2ccccc12 | 97.7% (inactive)
O=C(Cc1ccc(/C=C/C(=O)c2ncc[nH]2)cc1)Nc1ccccc1 | 11.7% (inactive)
CC/C=C\C/C=C\C[C@H]1C/C=C2/C(=O)C=C[C@@H]2C/C=C\CCC(=O)O1 | -4.43% (active)
COc1cccc(-c2nc(SCC(=O)Nc3ccc(C(=O)/C=C/c4ccc(OC)c(OC)c4)cc3)[nH]c(=O)c2C#N)c1 | 94.7% (inactive)
Cc1cc(N2CCN(C)CC2)nc(NC2CCCC(Nc3ccnc4cc(Cl)ccc34)C2)n1 (stereo unspecified) | -26.6% (active)
Clc1ccc2nc3nc4ccc[nH]c4cc3c2c1 | 54.4% (inactive)
COc1ccc2c(c1)C(=O)/C(=C/c1ccccn1)CC2 | 97.8% (inactive)
COc1ccc(C2Nc3c(c(C(C)(C)C)nn3-c3ccccc3)C(=O)CS2)cc1 (stereo unspecified) | 106% (inactive)

System: HOP-92 NSCLC
Assay: as above
Settings: 10 µM unless noted

Structure (SMILES) | growth
O=C(COc1cccc(/C=C2\COc3ccc(Cl)cc3C2=O)c1)c1ccc(Cl)cc1 | 66.3% (inactive)
Cc1cc(Nc2ccc(C)c(Cl)c2)n2nc(C(F)(F)F)nc2n1 | -9.25% (active)
CN(C)c1ccc(NC(=O)c2ccc(/C=C/C(=O)c3ncc[nH]3)cc2)cc1 | 94.1% (inactive)
O=[N+]([O-])c1ccccc1/C=N\NC(=S)N/N=C/c1ccccc1[N+](=O)[O-] | 53.7% (inactive)
O=C(Oc1cccnc1)c1ccsc1Nc1ccnc(C(F)(F)F)c1 | 44.6% (inactive)
OC(c1cc2cc(Cl)c(Cl)cc2c2cc(C(F)(F)F)ccc12)C1CCCCN1 (stereo unspecified) | -70.9% (active)
COc1ccc(-c2cc(-c3ccc(Nc4ccnc5cc(Cl)ccc45)cc3)nc(N3CCOCC3)n2)cc1 | 67.2% (inactive)
C=C1C(=O)O[C@H]2[C@H]1CC/C(COC(=O)NCCc1ccc(OC)c(OC)c1)=C\CC[C@@]1(C)O[C@@H]21 | 26.6% (inactive)
O=[N+]([O-])c1ccc2c(c1)Cc1cc(F)ccc1-2 | 80.2% (inactive)
CN1CCN(c2nc(NCCCNc3ccnc4cc(Cl)ccc34)c3ccccc3n2)CC1 | 68.4% (inactive)
Clc1ccc2c(NCCCCNc3nc(N4CCCCC4)nc4ccccc34)ccnc2c1 | -35.3% (active)
NC(=NC1C2CC3CC(C2)CC1C3)Nc1ccc(I)cc1 (stereo unspecified) | 31.1% (inactive)
CCOc1nc(-c2ccccc2)cc2c(O)c(C(=O)O)[nH]c(=O)c12 | 28.2% (inactive)
COc1ccc(Nc2cc(C)nc(N3CCN(c4ccnc5cc(Cl)ccc45)CC3)n2)cc1 | 25.3% (inactive)
Cc1cc(N2CCN(c3ccnc4cc(Cl)ccc34)CC2)nc(N2CCOCC2)n1 | 66.2% (inactive)
N#Cc1c(N)n(CCNC(=O)c2ccccc2)c2nc3ccccc3nc12 | -17.4% (active)
COc1ccc(CN2c3ccccc3Sc3ccccc32)c(C(F)(F)F)c1 | 39.4% (inactive)
CCc1c(Nc2ccccc2C)nc(N)[nH]c1=O | 93.7% (inactive)
CC(=O)c1cc2c(N)c(C(=O)Nc3ccccc3)sc2nc1C | 57.6% (inactive)

Structure (SMILES) | growth
CCCCC/C(C=C(C#N)C#N)=C/c1ccccc1 | 112% (inactive)
OCCNc1nccc(N2CCN(c3ccnc4cc(Cl)ccc34)CC2)n1 | 88.7% (inactive)
Cc1cc(N2CCSCC2)nc(NC2CCCC(Nc3ccnc4cc(Cl)ccc34)C2)n1 (stereo unspecified) | -66.1% (active)
COc1ccc(Nc2c3c4c(cccc4[nH]c2=O)C(=O)c2ccccc2-3)cc1 | 15.5% (inactive)
O=C1/C(=C/c2ccccc2O)N=C2SCCCN12 | 80.9% (inactive)
COc1cc2c(cc1O)CC[C@@H]1[C@@H]2CC[C@]2(C)[C@@H](OCCCN(C)C)CC[C@@H]12 | -18.2% (active)
O=C(Cn1cccc(Nc2ccccc2)c1=O)Nc1ccccc1 | 97% (inactive)
Cc1cc(N2CCN(c3ccnc4cc(Cl)ccc34)CC2)nc(NC2CCCCC2)n1 | 20.4% (inactive)
CSc1ccc(SC2c3ccc(C)cc3Oc3nc(N)c(C#N)c(N)c32)cc1 (stereo unspecified) | -67.6% (active)
O=c1ccccc(-c2ccc(-c3ccco3)cc2)c1O | 60.1% (inactive)
O=C(COc1ccc(/C=C2\CSc3ccccc3C2=O)cc1)Nc1nccs1 | 78.8% (inactive)
CN(C)CCCNc1c2ccccc2nc2ccccc12 | 180% (inactive)
O=C(Cc1ccc(/C=C/C(=O)c2ncc[nH]2)cc1)Nc1ccccc1 | 83.6% (inactive)
CC/C=C\C/C=C\C[C@H]1C/C=C2/C(=O)C=C[C@@H]2C/C=C\CCC(=O)O1 | -11.8% (active)
COc1cccc(-c2nc(SCC(=O)Nc3ccc(C(=O)/C=C/c4ccc(OC)c(OC)c4)cc3)[nH]c(=O)c2C#N)c1 | 93.2% (inactive)
Cc1cc(N2CCN(C)CC2)nc(NC2CCCC(Nc3ccnc4cc(Cl)ccc34)C2)n1 (stereo unspecified) | -69.9% (active)
Clc1ccc2nc3nc4ccc[nH]c4cc3c2c1 | 105% (inactive)
COc1ccc2c(c1)C(=O)/C(=C/c1ccccn1)CC2 | 84.1% (inactive)
COc1ccc(C2Nc3c(c(C(C)(C)C)nn3-c3ccccc3)C(=O)CS2)cc1 (stereo unspecified) | 91.7% (inactive)
